Shown are actives, neighbours in structure and some others; about 0.41% of the full set was active somewhere.
GLA inh pH 4.5 – qHTS Assay for Inhibitors of Human alpha-Galactosidase at pH 4.5. activity change, negative = inhibition, % at 105 µM. purified enzyme, 4-MU-alpha-Gal fluorescence, pH 4.5. 230,000 tested, under 10 active. Alpha-galactosidase A (Homo sapiens), P06280;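 note: 0% = full activity with enzyme and -100% = basal without enzyme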
GAA glycogen mod – qHTS Assay for Inhibitors and Activators of Human alpha-Glucosidase Cleavage of Glycogen; recombinant GAA, glycogen substrate, Amplex Red glucose oxidase fluorescence; Potency, µM (series often up to 76.4 µM), for inactives: at the top dose activity change, negative = inhibition, hits mostly inhibitors; 300,000 compounds, 0.38% hits;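 note: potency is the fitted concentration of half-maximal effect; 0% = full enzyme reaction and -100% = no-enzyme basal signal; the screen sought inhibitors and activators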
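qHTS, 1536-well; enzyme 4 nM final; cpd up to 77 uM; substrate bovine liver glycogen 30 ug; 50 mM citrate/phosphate pH 5.0, 0.01% Tween-20; 37 C, 40 min; Amplex Red detection 45 min RT; Hill fit → AC50.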
aGal spleen mod – qHTS Assay for Inhibitors and Activators of Human alpha-Galactosidase From Spleen Homogenate; AID 2107, 2009; Alpha-galactosidase A (Homo sapiens), P06280; human spleen homogenate, 4MU-alpha-Gal fluorescence, 40 min; 240,000 compounds, 0.008% hits; Potency, µM (doses to about 80 µM), without a hit: top-dose activity change, negative = inhibition, hits mostly inhibitors;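 note: potency is the fitted concentration of half-maximal effect; 0% = enzyme with vehicle and -100% = no enzyme basal signal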
Target sequence (P06280 32-429 limits assumed): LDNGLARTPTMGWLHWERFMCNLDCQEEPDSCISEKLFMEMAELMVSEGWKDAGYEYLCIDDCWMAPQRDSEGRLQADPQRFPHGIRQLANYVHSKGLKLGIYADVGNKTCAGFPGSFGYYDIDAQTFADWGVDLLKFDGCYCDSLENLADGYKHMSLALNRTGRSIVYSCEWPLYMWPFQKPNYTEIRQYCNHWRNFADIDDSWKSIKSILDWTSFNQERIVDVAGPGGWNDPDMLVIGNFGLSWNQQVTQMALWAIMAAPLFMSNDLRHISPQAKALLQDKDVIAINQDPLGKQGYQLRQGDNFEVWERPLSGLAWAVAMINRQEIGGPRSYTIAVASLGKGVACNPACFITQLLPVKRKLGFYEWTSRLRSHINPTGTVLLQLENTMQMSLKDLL
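qHTS titration in buffer at pH 5.0. Alpha-galactosidase activity in spleen homogenate was measured via 4-methylumbelliferone release from 1 mM fluorogenic substrate after 40 min at 37C and a pH 10 stop. AC50 came from Hill fits of control-normalized data.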
GAA inh – qHTS Assay for Inhibitors of Human alpha-Glucosidase as a Potential Chaperone Treatment of Pompe Disease; purified human GAA, 4-MU-alpha-glucoside fluorescence; Potency, µM (doses to about 76.9 µM), without a hit: at the highest dose activity change, negative = inhibition, usual class: inhibitors; 200,000 compounds, 0.005% hits; AID 1466, 2008;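 note: potency is the fitted concentration of half-maximal effect; plate controls were uninhibited enzyme wells for no effect and no-enzyme background for full effect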
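Fluorescence at Ex 365/Em 440 nm from 4-methylumbelliferone reported enzyme activity after 20 min at room temperature. Reactions used 4 nM enzyme and 400 uM substrate at pH 5.0; curves fitted with the Hill equation.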
N370S GC mod – qHTS Assay for Inhibitors and Activators of N370S glucocerebrosidase as a Potential Chaperone Treatment of Gaucher Disease; N370S GC spleen homogenate, 4MU-glucoside fluorescence; Potency, µM (doses to about 59.4 µM), without a hit: at the top dose activity change, negative = inhibition, hits mostly inhibitors; Lysosomal acid glucosylceramidase (Homo sapiens), P04062; AID 2101, 2009; 330,000 compounds, 0.092% hits;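 note: potency is the fitted concentration of half-maximal effect; 0% = full enzyme activity and -100% = no enzyme basal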
GAA spleen mod – qHTS Assay for Inhibitors and Activators of Human alpha-Glucosidase From Spleen Homogenate | human spleen homogenate, 4-MU-alpha-glucoside fluorescence | 240,000 compounds, 0.006% hits | Potency, µM (top dose mostly 79.9 µM), for inactives: at the top dose activity change, negative = inhibition, usual class: inhibitors | Lysosomal alpha-glucosidase (Homo sapiens), P10253;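 note: potency is the fitted concentration of half-maximal effect; 0% = enzyme with vehicle and -100% = no enzyme basal signal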
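Enzyme source: human spleen homogenate, 1 ug/well. Buffer 50 mM citric acid/K phosphate pH 5.0, 0.01% Tween-20. 4-MU-alpha-glucoside 1 mM; 37 C x 40 min; NaOH/glycine stop; fluorescence.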
Starred values were filed as active, the others as inactive; ? = inconclusive; / = no result shown; [ ] = remark or other dose. Calls come from the whole dose curve; as a rule, active = well fitted curve in the direction sought with a large enough effect; inconclusive = small, poorly fitted or top-dose-only effect, or another doubt; inactive = no such curve, though single readings can be large; an effect the other way counts as inactive or inconclusive.

SMILES | GLA inh pH 4.5 | GAA glycogen mod | aGal spleen mod | GAA inh | N370S GC mod | GAA spleen mod
NCCCCCCC(O)(P(=O)(O)O)P(=O)(O)O | / | / | 15% | / | 4% | 7%
c1cc(CNc2ccc3c(c2)OCO3)ccn1 | 10 | 32µM* | 4% | -3% | 1% | -8%
N#Cc1c(/N=C/C=C/c2ccccc2)sc2c1CCCC2 | ? | 12µM* | -3% | 2% | 0% | -20%
Cc1ccc(-c2nnc3c4ccccc4c(C)nn23)cc1S(=O)(=O)N1CCN(CCO)CC1 | 7 | 4% | 3% | -4% | 16µM* | -10%
Cc1c(NC2=C(Cl)C(=O)N(c3ccccc3Cl)C2=O)c(=O)n(-c2ccccc2)n1C | -16 | 0% | 10% | -4% | 0% | 4%
N[C@H](CSSC[C@@H](N)C(=O)O)C(=O)O | / | / | -18% | / | -12% | -4%
COC(=O)C1=C(C)N(Cc2ccc(C)cc2)C(=O)/C1=C\c1ccc(O)c(OC)c1 | 0 | 28µM* | -3% | -9% | -27% | -5%
COc1ccc(NC(=S)N/N=C2\CC(C)(C)Oc3ccc(O)cc32)cc1 | -3 | 8.9µM* | -4% | -5% | -3% | -2%
COc1ccc(/C=N/Nc2nc3ccccc3[nH]2)cc1OC | -2 | ? | 7% | -2% | -14% | 2%
Cc1[nH][nH]c(=O)c1C(c1ccc(-c2ccc(F)cc2)o1)c1c(C)[nH][nH]c1=O | -6 | ? | 6% | 5% | -16% | 12%
Cc1ccc2c(c1)c1c(n2CC(O)CNC2CCCCC2)CCCC1 (stereo unspecified) | 1 | -5% | -18% | ? | -16% | -16%
CCc1cc(C(c2ccccn2)N2CCN(C)CC2)c(NC(=O)c2ccccc2)s1 (stereo unspecified) | -25 | -4% | 2% | -7% | 14µM* | 0%
Cc1cccc(N2CCN(c3nc4nonc4nc3N3CCSCC3)CC2)n1 | -3 | 10µM* | 4% | 11% | -27% | 5%
COc1ccc(C(=O)c2cn[nH]c2-c2ccc(C)cc2O)cc1 | / | -3% | / | / | -13% | /
CCN1C(=O)[C@@H]2[C@H]3C(=CC[C@@H]2C1=O)C1(OCCCO1)[C@H]1O[C@@H]1[C@H]3O | / | / | 4%[17.5 µM] | / | 3%[12.8 µM] | 6%[17.4 µM]
COC(=O)[C@@H](N)Cc1ccc(O)c(O)c1 | -2 | / | 11% | / | -2% | 2%
CN(C)C(/C=C/Nc1ccc(O)cc1)=C(C#N)C#N | 8 | 7.9µM* | -3% | -11% | -4% | -2%
O=C(CN1CCN(S(=O)(=O)c2ccc(F)cc2)CC1)c1ccc(O)c(O)c1 | -12 | 10% | -7% | ? | ? | -10%
Nc1cc(S(=O)(=O)Nc2cc(Cl)ccc2Cl)ccc1N1CCCC1 | -3 | 18µM* | 1% | / | 14% | -5%
O=C1CC(N2CCCCCC2)C(=O)N1c1ccc2c(c1)OCO2 (stereo unspecified) | -2 | -1% | 5% | -8% | -3% | 5%
Cc1ccccc1-c1nccc(Nc2ccc(F)cc2)n1 | / | / | -8% | / | 20µM* | -5%
CCCCCCCCCCCCCCCCOC[C@H](COP(=O)([O-])OCC[N+](C)(C)C)OC(=O)CCCCCCCC(=O)O | / | / | -11% | / | -7% | -7%
CCOC(=O)c1ccc(NC(=O)c2ccc3c(c2)NC(=O)c2ccccc2S3)cc1 | / | 10%[76.3 µM] | / | / | / | /
CC[C@H](C)[C@H](NC(=O)[C@H](Cc1cnc[nH]1)NC(=O)[C@@H](NC(=O)[C@H](CCCNC(=N)N)NC(=O)[C@H](CCCCN)NC(=O)[C@H](CCCNC(=N)N)NC(=O)[C@H](CCCCN)NC(=O)[C@@H](N)CC(N)=O)[C@@H](C)CC)C(=O)NCC(=O)N1CCC[C@H]1C(=O)NCC(=O)N[C@@H](CCCNC(=N)N)C(=O)N[C@@H](C)C(=O)N[C@@H](Cc1ccccc1)C(=O)N[C@@H](Cc1ccc(O)cc1)C(=O)N[C@H](C(=O)N[C@H](C(=O)N[C@@H](CCCCN)C(=O)N[C@@H](CC(N)=O)C(=O)N[C@H](C(=O)N[C@H](C(=O)NCC(=O)N[C@H](C(=O)N[C@H](C(=O)N[C@@H](CS)C(=O)O)[C@@H](C)CC)[C@@H](C)O)[C@@H](C)CC)[C@@H](C)CC)[C@@H](C)O)[C@@H](C)O | / | / | -5% | / | -8% | 6%
CC(=O)Nc1c(C(=O)O)[nH]c2ccccc12 | -2 | -3% | -6% | 0% | 2% | -5%
SMILES | GLA inh pH 4.5 | GAA glycogen mod | aGal spleen mod | GAA inh | N370S GC mod | GAA spleen mod
COc1ccc(CCN2C(=O)CC(Nc3ccc(N4CCOCC4)cc3)C2=O)cc1OC (stereo unspecified) | 8 | 16µM* | 0% | -1% | -9% | -5%
CSCC[C@H](NC(=O)c1ccc(NC[C@@H](N)CS)cc1-c1ccccc1)C(=O)O | / | / | -14% | / | -2% | 1%
C/C(=C\C(=O)c1ccccc1)Nc1ccc(O)cc1 | -1 | 40µM* | 0% | -7% | -13% | -5%
CCCNC(=O)N1N=C(c2ccc(N)cc2)c2cc3c(cc2C1C)OCO3 (stereo unspecified) | / | / | -13% | / | 1% | -10%
CCCC(=O)NC(=S)Nc1cccc2c(O)cccc12 | 5 | 8.9µM* | 2% | -4% | -8% | 8%
Cc1c(N=Cc2cccs2)c(=O)n(-c2ccccc2)n1C | -11 | 25µM* | 12% | -3% | -3% | 8%
Cc1cccc(N/C=C/C(=C(C#N)C#N)N(C)C)c1 | -2 | 1% | 2% | -2% | 7% | -15%
Cc1ccccc1N1C(=O)CC(N(O)c2ccccc2)C1=O (stereo unspecified) | 4 | 4µM* | -7% | 0% | -12% | -2%
CSc1ccc(-c2nc3cnccn3c2Nc2ccc3c(c2)OCO3)cc1 | -26 | 22µM* | -4% | -28% | -1% | -4%
Cc1oc2c(O)c(O)ccc2c(=O)c1-c1ccc(Cl)cc1 | / | 7.1µM* | / | / | -9% | /
COc1ccc(C2SCC(=O)N2CCc2ccc(OC)c(OC)c2)cc1 (stereo unspecified) | ? | 5.6µM* | 5% | 1% | -13% | 7%
Cc1cc(C)cc(N(CC(=O)NC2CCCCCC2)S(=O)(=O)c2c(C)[nH]c(=O)[nH]c2=O)c1 | -3 | 4% | 7% | / | 0.71µM* | 5%
CC1CCCC(NC(=O)c2ccncc2)C1C (stereo unspecified) | / | 13%[76.3 µM] | / | / | -3% | /
C(=N\Nc1nc2ccccc2[nH]1)/c1ccccc1 | 9 | ? | 0% | -2% | -27% | -15%
COc1cc(/C=N/Nc2ccccn2)ccc1O | -5 | 25µM* | 0% | / | -14% | -4%
C(=N\Nc1nc2ccccc2[nH]1)/c1c[nH]c2ccccc12 | -3 | 22µM* | 11% | -2% | -10% | -1%
CCOC(=O)NC1(Nc2ccc(Cl)cn2)Oc2ccccc2O1 | -3 | 22µM* | 2% | 3% | -2% | -3%
Oc1ccccc1N=Cc1c(O)ccc2oc3c(c12)CCCC3 | -2 | 5.6µM* | -1% | / | 7% | 3%
CC#CCN1c2ccccc2[C@]23C[C@@H](C(=O)OC)N(S(=O)(=O)c4ccc([N+](=O)[O-])cc4)C2=NC(C(=O)OC)=C(C(=O)OC)[C@H]13 | 4 | / | 8%[17.5 µM] | / | 3%[12.8 µM] | 2%[17.4 µM]
